Most compounds without a hit are left out; they make up all but 3.5% or so of the library.
Anthrax LF inh2 = inhibitors of Bacillus anthracis lethal factor protease; P15917; multiplex microsphere protease cleavage assay, LF; inhibition, % at 10 µM; actives 0.12% (n = 360,000); note: plate controls were buffer without enzyme for full effect and enzyme alone for no effect
BoNT-A LC inh2 = blocks Botulinum neurotoxin A light chain protease. multiplex microsphere protease substrate cleavage, flow cytometry. inhibition, % at 10 µM. actives 0.17% (n = 360,000). AID 588499; note: plate controls were buffer without enzyme for full effect and enzyme alone for no effect
BJeLR lethal = BJeLR cell viability loss | actives 0.17% (n = 300,000) | BJeLR (HRASV12) viability, CellTiter-Glo ATP luminescence, 48 h | inhibition, % (concentration not given with the values); in the data active = inhibition above about 50%; inconclusive = no clear call, values can overlap the other calls
BoNT F protease = blocks Botulinum neurotoxin F light chain protease. Multiplex microsphere protease cleavage assay, flow cytometry. inhibition, % at 10 µM. actives 0.22% (n = 360,000). AID 588497; in the data active = inhibition above about 35%, passing the limit was not always enough; inconclusive = no clear call, values can overlap the other calls; note: plate controls were buffer without enzyme for full effect and enzyme alone for no effect
Bead autofluor = counter-screen for toxin protease inhibitors: compound fluorescence; compound autofluorescence counterscreen, microsphere flow cytometry; active compounds read high; fluorescence intensity (test concentration not listed); actives 3.1% (n = 360,000); AID 624483; in the data active = fluorescence intensity above about 16000; inconclusive = no clear call, values can overlap the other calls
Starred values were filed as active, the others as inactive; u = inconclusive; x = no result given. Cut-off read from the data, not from the text of the source, unless noted: active = inhibition above about 30%; inconclusive = no clear call, values can overlap the other calls; inactive = below that.

SMILES | Anthrax LF inh2 | BoNT-A LC inh2 | BJeLR lethal | BoNT F protease | Bead autofluor
S=c1[nH]nc(C2CCCCC2)n1/N=C/C=C/c1ccccc1 | 0 | u | -11 | -3 | 22815*
O=C(Nc1ccc2nc(-c3ccco3)c(-c3ccco3)nc2c1)N1CCN(c2ccccn2)CC1 | 20 | 41* | 5 | 15 | 5771
O=S(=O)(/N=C(\Sc1ccccc1)c1ccccc1)c1ccc(Cl)cc1 | -5 | -1 | -15 | -19 | 12569
CCc1nc2c(OCC3CCCCC3)cccn2c1N(C)C(=O)c1ccc(C)cc1 | -7 | 0 | x | 3 | 3717
COc1ccc(Cl)cc1C(=O)OCC(=O)NCCNC(=O)COC(=O)c1cc(Cl)ccc1OC | -8 | -1 | -8 | -20 | 5847
Cn1c(Cc2ccc3c(c2)OCO3)nnc1SCC(=O)NC1CCCC1 | x | x | 2 | x | x
Cc1ccc(S(=O)(=O)ON=C2CCN(S(=O)(=O)c3ccccc3)CC2)cc1 | -1 | -1 | -5 | 12 | 3951
COC(=O)COc1cccc(NC(=O)c2ccccc2)c1 | -10 | u | 7 | -2 | 24578*
CCOc1ccccc1NC(=O)Nc1ccc2c(c1)OCO2 | -5 | -2 | -2 | -7 | 6030
COc1ccc(S(=O)(=O)NCC2CCCO2)cc1NC(=O)c1ccc(Cl)cc1 (stereo unspecified) | -1 | 5 | 5 | 10 | 4466
C=CCOC(=O)C1=C(C)Nc2nnnn2C1c1ccc(OC)cc1OC (stereo unspecified) | -1 | 0 | -7 | -4 | 8240
COCc1cc(=O)[nH]c(SCC(=O)Nc2ccccc2)n1 | -4 | u | 6 | -2 | 22752*
COc1ccc(-n2nnnc2C(c2ccccc2)N2CCN(C/C=C/c3ccccc3)CC2)cc1 (stereo unspecified) | 8 | 2 | x | 7 | 4222
Cc1cc(Nc2ccc(F)cc2)nc(N)n1 | 1 | 0 | -6 | -3 | 23182*
COc1ccc2c(c1)[nH]c1c(N3CCN(Cc4ccc5c(c4)OCO5)CC3)ncnc12 | -2 | -1 | 20 | -3 | 23865*
CC(OC(=O)CN(C)S(=O)(=O)c1ccc(Cl)cc1)C(=O)Nc1cccc(Cl)c1 (stereo unspecified) | -5 | -1 | -6 | 5 | 10400
COc1ccccc1COC(=O)Nc1c(C)nn(C)c1Cl | -1 | u | 5 | 2 | 18871*
Cc1c(Cl)cccc1NC(=O)COc1ccc(S(=O)(=O)N2CCOCC2)cc1 | -2 | 0 | -8 | 1 | 16522*
O=C(Cc1nc(-c2cnccn2)no1)NNC(=O)Nc1ccccc1 | 35* | u | 12 | u | 4072
Clc1ccccc1-c1nc(-c2ccccc2)n[nH]1 | -1 | -1 | 4 | -1 | 24108*
O=C(COc1ccc(S(=O)(=O)NCc2ccccc2)cc1Cl)N1CCOCC1 | 0 | 0 | -16 | 0 | 23739*
Cc1cc(C)cc(C(=O)NC(=S)Nc2cccnc2)c1 | -1 | 0 | -11 | -7 | 5761
N#CCSc1n[nH]c2nc3c(c(=O)n12)C1(CCCCC1)Cc1ccccc1-3 | -3 | 1 | 1 | 1 | 5625
Cc1ccc(CNC(=O)C2CCCN(Cc3cnn(-c4ccccc4)c3-n3cccc3)C2)cc1 (stereo unspecified) | -4 | u | -2 | -3 | 21776*
C=CCNC(=S)NNC(=O)c1cccn(Cc2ccc(Cl)c(Cl)c2)c1=O | -2 | -1 | 5 | -9 | 5648
SMILES | Anthrax LF inh2 | BoNT-A LC inh2 | BJeLR lethal | BoNT F protease | Bead autofluor
Cc1cccnc1NC1(C(F)(F)F)N=C(c2ccccc2)NC1=O (stereo unspecified) | -2 | 1 | 0 | -1 | 20365*
CCC1(CC)C(=O)NC(=O)NC1=NCCc1c[nH]c2ccccc12 | 0 | -2 | 2 | -1 | 21453*
CCOC(=O)c1nnn(-c2nonc2N)c1CN1CCc2ccccc2C1 | -14 | 5 | 1 | 4 | 20264*
COc1ccc(S(=O)(=O)NCc2ccc(C(=O)N3CCN(Cc4ccccc4)CC3)cc2)cc1 | -3 | 0 | 8 | -4 | 4561
Cc1ccc(-c2ccccc2[C@@H]2C[C@H]3CN(C)C(=O)[C@]34CCCN24)o1 | -9 | 0 | -4 | -2 | 4714
CCOc1cc(S(=O)(=O)NCc2ccncc2)c(C)cc1C | -6 | -2 | 6 | -7 | 3957
COc1cccc(CNC(=O)[C@@H]2CCCN2C(=O)[C@@H]2CCCN2C(=O)c2cccc3ccccc23)c1 | -6 | 0 | x | -6 | 5587
CCCCOC(=O)Nc1ccc(N2CCOCC2)cc1 | -6 | u | 6 | -5 | 20906*
O=C1/C(=C/c2ccccc2)CCc2ccc(Cl)nc21 | 1 | 0 | x | 2 | 3808
